Molecular target: Hexose transporter 1 (Plasmodium falciparum) (UniProt O97467)
Assay: ST_JUDE_LEISH: Cytotoxicity at 2uM final concentration against transgenic Leishmania Mexicana promastigotes LmPfHT that are glucose transport deficient and complemented with the Plasmodium falciparum hexose transporter. Activity is measured by DNA content using SYBR green in vitro
Type: functional

Row | Compound | inhibition [%]
1 | Cc1nc2nc(N)nc(N)c2c(C)c1Cc1ccccc1Br | 14.9
2 | Cc1ccc(NS(=O)(=O)c2cccs2)cc1-c1cccc(C(=O)Nc2ccc(F)cc2)c1 | 3.65
3 | FC(F)(F)c1ccc(NC(=S)N2CCC(CCN3CCC(c4c[nH]c5ccccc45)CC3)CC2)cc1 | 3.8
4 | O=C(Nc1ccc(Cl)cn1)c1sc2ccccc2c1O | 3.43
5 | CC(C)CNCc1ccc(-c2cccc(CN(CCN(C)C)C(=O)CCC3CCCC3)c2)cc1 | 23.7
6 | COc1ccc(Nc2ncc(Cl)c(Nc3cccnc3C(N)=O)n2)cc1N1CCN(C)CC1 | 92.6
7 | CCCNCc1ccc(-c2ccc(CN(CC3CCCO3)C(=O)C3CC(=O)c4ccccc43)cc2)nc1 (stereo not given) | 3.74
8 | Cc1cnc(C(=O)Nc2ccc3c(c2)CCCN(Cc2c[nH]c4cnccc24)C3)cn1 | 11.4
9 | O=C(Cc1cccc(O)c1)NCC(Cc1ccc(O)cc1)c1ccccc1 (stereo not given) | -0.06
10 | CCOc1cc(CC)ccc1C1CCN(CCCCNC(=O)c2ccc(NC(=O)c3ccc(C#N)cc3)cc2)CC1 | 0.91
11 | CCc1cc(NC2CCN(C)CC2)nc(Nc2ccc(C)cc2)n1 | 4.93
12 | CCCc1cnc2nc(N)nc(N)c2c1C | -0.62
13 | O=C(Nc1ccc(F)cc1F)NC1CCN(CCCCCNC(=O)C2CC2c2ccc(Cl)c(Cl)c2)CC1 (stereo not given) | 2.99
14 | Oc1ccc(Cl)cc1CN1CCCC(COC(c2ccc(F)cc2)c2ccc(F)cc2)C1 (stereo not given) | 1.7
15 | Cc1cnc(C(=O)Nc2cccc(-c3ccc(-c4nc5cc(F)ccc5[nH]4)cc3)c2)cn1 | 10
16 | CCCOc1ccccc1C(=O)Nc1nonc1-c1ccc(OCC)c(OCC)c1 | 0.51
17 | CNc1ccc(CNCc2ccc(-c3ccc(-c4nc5cc(C(F)(F)F)ccc5[nH]4)s3)cc2)cc1 | 0.49
18 | Cc1cc(NCCC(=O)Nc2ccccc2)nc(NCCc2ccccc2)n1 | 1.77
19 | Cc1ccc(NC(=O)c2ccc(NCCCN3CC(C)CC(C)C3)c([N+](=O)[O-])c2)cc1F (stereo not given) | 5.06
20 | COc1cc(NC(=O)c2sc(-c3ccc(Cl)cc3)cc2Cl)ccc1OCCN1CCCC1 | 9.57

Row | Compound | inhibition [%]
21 | CC(C)(C)c1ccc(CN2CCC(CNC(=O)c3cc(-c4ccccc4Cl)cs3)C2)cc1 (stereo not given) | 0.05
22 | Nc1ncc(-c2ccsc2)c2ccc(-c3ccc4cn[nH]c4c3)cc12 | 1.38
23 | COc1cccc(CC(=O)N2CCC(n3c(C)nc4ccc(F)cc43)CC2)c1 | 4.64
24 | Cc1cc(NCc2ccccc2)nc2cc(O)ccc12 | 13.2
25 | OCCN1CCN(C(=S)Nc2ccccc2)CC1 | 3.14
26 | c1ccc(Oc2ccc(Nc3ccnc(Nc4ccc5cn[nH]c5c4)n3)cc2)cc1 | 3.81
27 | COCCCNc1nc2cc(OC)c(OC)cc2c2nc(-c3ccccc3)nn12 | 1.16
28 | Cc1cccc(-c2nc3[nH]c(=O)cc(NC(=O)C(C)C)n3n2)c1 | -2.49
29 | O=c1cc(NCCCNCc2ccc3c(c2)OC(F)(F)O3)[nH]c2ccccc12 | 0.16
30 | COc1ccc(C(C(=O)NC2CCN(C[C@H](O)c3ccnc4ccc(OC)cc34)CC2)N2CCN(c3ccc(Cl)c(Cl)c3)CC2)cc1 (stereo not given in full) | -2.17
31 | CCN1CCC(N(Cc2ccc(-c3ccc(C(F)(F)F)s3)cc2)C(=O)Cn2c(CCc3cccc(F)c3F)nc(=O)c3ccccc32)CC1 | 5.93
32 | CS(=O)(=O)N1CC2(CCN(CCC(NC(=O)NCc3ccc(Cl)c(Cl)c3)c3ccc(Cl)c(Cl)c3)CC2)c2ccccc21 (stereo not given) | -2.55
33 | Nc1ccnc2ccc(OCCCCCCc3ccccc3)cc12 | -1.93
34 | CNC(=O)C1Cc2c([nH]c3ccc(Br)cc23)C2(CCN(CCc3ccccc3)CC2)N1 (stereo not given) | 3.44
35 | CC(C)c1ccc(NC(=O)NCCCC2CCCN(CCCCCNC(=O)/C=C/c3ccc(Cl)c(Cl)c3)C2)cc1 (stereo not given) | 2.49
36 | c1ccc(CN2CCC(NCc3ccccc3-c3ccc(CNC4CCCC4)cc3)CC2)cc1 | 3.06
37 | O=C(NC1CCN(Cc2ccsc2)CC1)c1ccc(-c2cccc(C(F)(F)F)c2)s1 | 9.07
38 | Oc1cc(Nc2ccnc3cc(I)ccc23)ccc1F | -0.07
39 | COc1ccc(Cc2c(N)nc3nc(N)nc(N)c3c2C)cc1 | 3.73
40 | COc1ccc2[nH]ccc(=NN=Cc3ccccc3F)c2c1 | 7.67

Molecular target: Glucose transporter (Leishmania mexicana) (UniProt O61059)
Assay: ST_JUDE_LEISH: Cytotoxicity at 2uM final concentration against transgenic Leishmania Mexicana promastigotes LmGT2 that are glucose transport deficient and complemented with the L. Mexicana glucose transporter 2. Activity is measured by DNA content using SYBR green in vitro
Type: functional

Row | Compound | inhibition [%]
41 | Cc1nc2nc(N)nc(N)c2c(C)c1Cc1ccccc1Br | 6.78
42 | Cc1ccc(NS(=O)(=O)c2cccs2)cc1-c1cccc(C(=O)Nc2ccc(F)cc2)c1 | 1.16
43 | FC(F)(F)c1ccc(NC(=S)N2CCC(CCN3CCC(c4c[nH]c5ccccc45)CC3)CC2)cc1 | 5.31
44 | O=C(Nc1ccc(Cl)cn1)c1sc2ccccc2c1O | 0.99
45 | CC(C)CNCc1ccc(-c2cccc(CN(CCN(C)C)C(=O)CCC3CCCC3)c2)cc1 | 11.2
46 | COc1ccc(Nc2ncc(Cl)c(Nc3cccnc3C(N)=O)n2)cc1N1CCN(C)CC1 | 85.9
47 | CCCNCc1ccc(-c2ccc(CN(CC3CCCO3)C(=O)C3CC(=O)c4ccccc43)cc2)nc1 (stereo not given) | 3.19
48 | Cc1cnc(C(=O)Nc2ccc3c(c2)CCCN(Cc2c[nH]c4cnccc24)C3)cn1 | 9.32
49 | O=C(Cc1cccc(O)c1)NCC(Cc1ccc(O)cc1)c1ccccc1 (stereo not given) | 0.22
50 | CCOc1cc(CC)ccc1C1CCN(CCCCNC(=O)c2ccc(NC(=O)c3ccc(C#N)cc3)cc2)CC1 | 2.06
51 | CCc1cc(NC2CCN(C)CC2)nc(Nc2ccc(C)cc2)n1 | -1.22
52 | CCCc1cnc2nc(N)nc(N)c2c1C | 0.34
53 | O=C(Nc1ccc(F)cc1F)NC1CCN(CCCCCNC(=O)C2CC2c2ccc(Cl)c(Cl)c2)CC1 (stereo not given) | 3.47
54 | Oc1ccc(Cl)cc1CN1CCCC(COC(c2ccc(F)cc2)c2ccc(F)cc2)C1 (stereo not given) | -2.44
55 | Cc1cnc(C(=O)Nc2cccc(-c3ccc(-c4nc5cc(F)ccc5[nH]4)cc3)c2)cn1 | 8.63
56 | CCCOc1ccccc1C(=O)Nc1nonc1-c1ccc(OCC)c(OCC)c1 | 0.93
57 | CNc1ccc(CNCc2ccc(-c3ccc(-c4nc5cc(C(F)(F)F)ccc5[nH]4)s3)cc2)cc1 | -0.01
58 | Cc1cc(NCCC(=O)Nc2ccccc2)nc(NCCc2ccccc2)n1 | 0.45
59 | Cc1ccc(NC(=O)c2ccc(NCCCN3CC(C)CC(C)C3)c([N+](=O)[O-])c2)cc1F (stereo not given) | 5.89
60 | COc1cc(NC(=O)c2sc(-c3ccc(Cl)cc3)cc2Cl)ccc1OCCN1CCCC1 | 9.29

Row | Compound | inhibition [%]
61 | CC(C)(C)c1ccc(CN2CCC(CNC(=O)c3cc(-c4ccccc4Cl)cs3)C2)cc1 (stereo not given) | 1.29
62 | Nc1ncc(-c2ccsc2)c2ccc(-c3ccc4cn[nH]c4c3)cc12 | 5.29
63 | COc1cccc(CC(=O)N2CCC(n3c(C)nc4ccc(F)cc43)CC2)c1 | 2.33
64 | Cc1cc(NCc2ccccc2)nc2cc(O)ccc12 | 7.14
65 | OCCN1CCN(C(=S)Nc2ccccc2)CC1 | 3.02
66 | c1ccc(Oc2ccc(Nc3ccnc(Nc4ccc5cn[nH]c5c4)n3)cc2)cc1 | 1.54
67 | COCCCNc1nc2cc(OC)c(OC)cc2c2nc(-c3ccccc3)nn12 | 0.85
68 | Cc1cccc(-c2nc3[nH]c(=O)cc(NC(=O)C(C)C)n3n2)c1 | -1.3
69 | O=c1cc(NCCCNCc2ccc3c(c2)OC(F)(F)O3)[nH]c2ccccc12 | -1.35
70 | COc1ccc(C(C(=O)NC2CCN(C[C@H](O)c3ccnc4ccc(OC)cc34)CC2)N2CCN(c3ccc(Cl)c(Cl)c3)CC2)cc1 (stereo not given in full) | -4.15
71 | CCN1CCC(N(Cc2ccc(-c3ccc(C(F)(F)F)s3)cc2)C(=O)Cn2c(CCc3cccc(F)c3F)nc(=O)c3ccccc32)CC1 | 5.76
72 | CS(=O)(=O)N1CC2(CCN(CCC(NC(=O)NCc3ccc(Cl)c(Cl)c3)c3ccc(Cl)c(Cl)c3)CC2)c2ccccc21 (stereo not given) | -1.75
73 | Nc1ccnc2ccc(OCCCCCCc3ccccc3)cc12 | -1.14
74 | CNC(=O)C1Cc2c([nH]c3ccc(Br)cc23)C2(CCN(CCc3ccccc3)CC2)N1 (stereo not given) | 6.65
75 | CC(C)c1ccc(NC(=O)NCCCC2CCCN(CCCCCNC(=O)/C=C/c3ccc(Cl)c(Cl)c3)C2)cc1 (stereo not given) | 5.08
76 | c1ccc(CN2CCC(NCc3ccccc3-c3ccc(CNC4CCCC4)cc3)CC2)cc1 | 6.38
77 | O=C(NC1CCN(Cc2ccsc2)CC1)c1ccc(-c2cccc(C(F)(F)F)c2)s1 | 0.59
78 | Oc1cc(Nc2ccnc3cc(I)ccc23)ccc1F | 0.37
79 | COc1ccc(Cc2c(N)nc3nc(N)nc(N)c3c2C)cc1 | 3.1
80 | COc1ccc2[nH]ccc(=NN=Cc3ccccc3F)c2c1 | 7.56

Source: ChEMBL document CHEMBL3433997, “St. Jude Leishmania screening dataset” (2016)
